Reference: PubChem BioAssay (NCI)
Values joined by “and” are separate entries in the source; they are usually repeats but may differ in a detail not shown here. Identical values can stand only once. This is part of a sample that, as a whole, favours compounds with a hit. Of some 83,000 tested, about 20% had one in any assay.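 Note: values are percent growth. 100 is the growth of untreated cells, values between 100 and 0 indicate rising inhibition; between -100 and 0 indicates cell death.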 Active and inactive are the calls of the source. The calls were made as follows: active = growth percent below 10; inactive = the rest.

Tests used:
Experiment in all cases: NCI-60 one-dose screen, 48 h (100 = growth as untreated, 0 = no growth, -100 = all killed)
[1] = system: HCT-15 colon
[2] = system: HT29 colon
[3] = system: SNB-75 CNS
[4] = system: SNB-19 CNS
[5] = system: U251 CNS
[6] = system: PC-3 prostate
[7] = system: SK-MEL-5 melanoma
[8] = system: UACC-62 melanoma
[9] = system: LOX IMVI melanoma
[10] = system: SK-MEL-28 melanoma; conditions: 10 µM unless noted
[11] = system: SK-MEL-2 melanoma; conditions: 10 µM unless noted
[12] = system: EKVX NSCLC
[13] = system: SN12C renal
[14] = system: UO-31 renal
[15] = system: TK-10 renal
[16] = system: ACHN renal
[17] = system: CAKI-1 renal
[18] = system: A498 renal
[19] = system: HL-60(TB) leukemia
[20] = system: CCRF-CEM leukemia

Measured: growth

CCCCCCCCCCCCCCCC[N+](C)(C)Cc1ccccc1
inactive: [1]; 10 µM unless noted 64% and 42% | [14]; 10 µM unless noted 54.3% and 51% | [16]; 10 µM unless noted 55.1% and 23.4% | [17]; 10 µM unless noted 84.4% and 50.6% | [18]; 10 µM unless noted 36.2% and 38.2%
15.8% (inactive) and -27.6% (active): [12]; 10 µM unless noted
active: [2]; 10 µM unless noted -43.6% and -81% | [3]; 10 µM unless noted -21.6% and -70.3% | [4]; 10 µM unless noted -40.3% | [5]; 10 µM unless noted -16% and -94.9% | [6]; 10 µM unless noted -34.9% and -44.1% | [7]; 10 µM unless noted -86.5% and -100% | [8]; 10 µM unless noted -26% and -74.5% | [9]; 10 µM unless noted -79% and -97.1% | [10] -27.7% and -58.1% | [13]; 10 µM unless noted 5.04% and -76.7% | [15]; 10 µM unless noted 8.74% and -73.5% | [19]; 10 µM unless noted -28.8% and -47.8% | [20]; 10 µM unless noted -22% and -30.1%
25.2% (inactive) and -69% (active): [11]

Cn1cc(-c2csc(-c3cn(CCCCN4CCOCC4)c4ccc(F)cc34)n2)c2cccnc21
active: [2]; 10 µM unless noted -64% | [10] -87.1% | [20]; 10 µM unless noted -59.6%
inactive: [1]; 10 µM unless noted 61.7% | [3]; 10 µM unless noted 61.9% | [4]; 10 µM unless noted 88.2% | [5]; 10 µM unless noted 67.3% | [6]; 10 µM unless noted 49.3% | [7]; 10 µM unless noted 48.1% | [8]; 10 µM unless noted 22.8% | [9]; 10 µM unless noted 67.6% | [11] 78.7% | [12]; 10 µM unless noted 72.7% | [13]; 10 µM unless noted 72.2% | [14]; 10 µM unless noted 44.4% | [15]; 10 µM unless noted 75.4% | [16]; 10 µM unless noted 86.3% | [17]; 10 µM unless noted 76.1% | [18]; 10 µM unless noted 46.7% | [19]; 10 µM unless noted 76.2%

O=[N+]([O-])c1ccc(OCc2ccc(S(=O)(=O)F)c(Cl)c2)c(Cl)c1
inactive: [1]; 10 µM unless noted 84.6% | [2]; 10 µM unless noted 99.2% | [3]; 10 µM unless noted 92.8% | [4]; 10 µM unless noted 108% | [5]; 10 µM unless noted 107% | [6]; 10 µM unless noted 91.4% | [7]; 10 µM unless noted 99.6% | [8]; 10 µM unless noted 92.6% | [9]; 10 µM unless noted 93% | [10] 119% | [11] 88.7% | [12]; 10 µM unless noted 112% | [13]; 10 µM unless noted 97.7% | [14]; 10 µM unless noted 70% | [15]; 10 µM unless noted 102% | [16]; 10 µM unless noted 92.7% | [17]; 10 µM unless noted 102% | [18]; 10 µM unless noted 95.6% | [19]; 10 µM unless noted 88.9% | [20]; 10 µM unless noted 87.9%

CCCCn1c(=O)c(C(=O)NCc2ccccc2Cl)c(O)c2ccccc21
inactive: [1]; 10 µM unless noted 48.6% | [2]; 10 µM unless noted 75.5% | [3]; 10 µM unless noted 98.4% | [4]; 10 µM unless noted 82.6% | [5]; 10 µM unless noted 68.2% | [6]; 10 µM unless noted 34.1% | [7]; 10 µM unless noted 72.7% | [8]; 10 µM unless noted 88.5% | [9]; 10 µM unless noted 55.4% | [10] 103% | [11] 94.3% | [12]; 10 µM unless noted 56.5% | [13]; 10 µM unless noted 76.7% | [14]; 10 µM unless noted 73.4% | [15]; 10 µM unless noted 84.3% | [16]; 10 µM unless noted 81.3% | [17]; 10 µM unless noted 79.6% | [18]; 10 µM unless noted 71.2% | [19]; 10 µM unless noted 60.7% | [20]; 10 µM unless noted 43.7%

Nc1c(Cl)c(Cl)nc(C(=O)O)c1Cl
inactive: [1]; 10 µM unless noted 95% | [2]; 10 µM unless noted 110% | [3]; 10 µM unless noted 71.4% | [4]; 10 µM unless noted 95.1% | [5]; 10 µM unless noted 94.2% | [6]; 10 µM unless noted 84.9% | [7]; 10 µM unless noted 108% | [8]; 10 µM unless noted 92.4% | [9]; 10 µM unless noted 90.7% | [10] 120% | [11] 92.5% | [12]; 10 µM unless noted 86.5% | [13]; 10 µM unless noted 93.6% | [14]; 10 µM unless noted 71.1% | [15]; 10 µM unless noted 99.2% | [16]; 10 µM unless noted 88.2% | [17]; 10 µM unless noted 90.1% | [18]; 10 µM unless noted 138% | [19]; 10 µM unless noted 62.8%

CC1=CC(=Nc2ccc(N(CCCl)CCCl)cc2)C=C(C)C1=O
inactive: [2]; 10 µM unless noted 11.1% | [3]; 10 µM unless noted 25.3% | [4]; 10 µM unless noted 37.9% | [5]; 10 µM unless noted 17.9% | [6]; 10 µM unless noted 41.6% | [7]; 10 µM unless noted 22.8% | [9]; 10 µM unless noted 16.9% | [10] 26.3% | [12]; 10 µM unless noted 70.6% | [13]; 10 µM unless noted 20.4% | [18]; 10 µM unless noted 69.8%
active: [1]; 10 µM unless noted 8.95% | [8]; 10 µM unless noted 6.59% | [11] -8.46% | [14]; 10 µM unless noted -13.7% | [15]; 10 µM unless noted 9.98% | [16]; 10 µM unless noted -1.94% | [17]; 10 µM unless noted -44.9% | [19]; 10 µM unless noted -7.43% | [20]; 10 µM unless noted -6.58%

O=C(O)CCCc1ccc(N(CCCl)CCCl)cc1
active: [3]; 75 µM 3.53% | [16]; 75 µM -12.3% | [17]; 75 µM -12.5% | [19]; 75 µM 3.35% | [20]; 75 µM -7.66%
inactive: [1]; 10 µM 86.1% and 95.5% | [1]; 75 µM 46.3% | [2]; 10 µM 85.7% and 74.5% | [2]; 75 µM 45.2% | [3]; 10 µM 88.9% and 90.1% | [4]; 10 µM 102% and 95.9% | [4]; 75 µM 32.9% | [5]; 10 µM 85.1% and 84% | [5]; 75 µM 30% | [6]; 10 µM 85.3% and 64.5% | [6]; 75 µM 45.3% | [7]; 10 µM 93% and 88.4% | [7]; 75 µM 38.6% | [8]; 10 µM 82.7% and 78.8% | [8]; 75 µM 28.6% | [9]; 10 µM 83.1% and 80.2% | [9]; 75 µM 26.7% | [10] 99.3% | [12]; 10 µM 101% | [12]; 75 µM 82.2% | [13]; 10 µM 82.9% and 86.8% | [13]; 75 µM 41.2% | [14]; 10 µM 83.4% and 89.5% | [14]; 75 µM 28.8% | [15]; 10 µM 102% | [15]; 75 µM 84.6% | [16]; 10 µM 72.4% and 38.8% | [17]; 10 µM 57.9% and 34.2% | [18]; 10 µM 115% and 99.6% | [18]; 75 µM 68.5% | [19]; 10 µM 19.6% | [20]; 10 µM 71.9% and 46.6%

COc1cc(/C=C\[N+](=O)[O-])ccc1OCc1ccccc1
inactive: [3]; 10 µM unless noted 79.2% | [4]; 10 µM unless noted 36.5% | [6]; 10 µM unless noted 23% | [7]; 10 µM unless noted 65.2% | [8]; 10 µM unless noted 30.5% | [10] 18.5% | [11] 89.5% | [12]; 10 µM unless noted 91.5% | [13]; 10 µM unless noted 56.6% | [14]; 10 µM unless noted 30.2% | [15]; 10 µM unless noted 66.3% | [16]; 10 µM unless noted 46.4% | [17]; 10 µM unless noted 73.7% | [18]; 10 µM unless noted 71.1% | [20]; 10 µM unless noted 14.5%
active: [1]; 10 µM unless noted -11.7% | [2]; 10 µM unless noted 4.62% | [5]; 10 µM unless noted 5.01% | [9]; 10 µM unless noted -83.3% | [19]; 10 µM unless noted 3.4%

CC[PH+](CC)CC.O=COC1OC([S-])C(OC=O)C(OC=O)C1OC=O.[Au+] (stereo unspecified)
active: [1]; 10 µM unless noted -74.9% | [2]; 10 µM unless noted -54% | [3]; 10 µM unless noted -24.2% | [4]; 10 µM unless noted -99.1% | [5]; 10 µM unless noted -99.5% | [6]; 10 µM unless noted -7.17% | [7]; 10 µM unless noted -96.7% | [8]; 10 µM unless noted -99% | [9]; 10 µM unless noted -89.4% | [10] -92.1% | [11] -72.5% | [12]; 10 µM unless noted -41.2% | [13]; 10 µM unless noted -90.9% | [14]; 10 µM unless noted -91.2% | [15]; 10 µM unless noted -97.7% | [16]; 10 µM unless noted -99.7% | [17]; 10 µM unless noted -92.8% | [18]; 10 µM unless noted -82.2% | [19]; 10 µM unless noted -33.3% | [20]; 10 µM unless noted -11.4%

C/C(=C\c1ccn(-c2ccc(N)c(C(F)(F)F)c2)n1)[C@@H]1C[C@@H]2O[C@]2(C)CCC[C@H](C)[C@H](O)[C@@H](C)C(=O)C(C)(C)[C@@H](O)CC(=O)O1
active: [3]; 10 µM unless noted -2.27% | [19]; 10 µM unless noted 7.41%
inactive: [1]; 10 µM unless noted 20% | [2]; 10 µM unless noted 13% | [4]; 10 µM unless noted 38% | [5]; 10 µM unless noted 26.3% | [6]; 10 µM unless noted 15.7% | [7]; 10 µM unless noted 21.5% | [8]; 10 µM unless noted 20.7% | [9]; 10 µM unless noted 26.2% | [10] 55.8% | [11] 45.1% | [12]; 10 µM unless noted 39.7% | [13]; 10 µM unless noted 41.3% | [14]; 10 µM unless noted 32.7% | [15]; 10 µM unless noted 52.6% | [16]; 10 µM unless noted 46.3% | [17]; 10 µM unless noted 52.1% | [18]; 10 µM unless noted 22.6% | [20]; 10 µM unless noted 14.3%

O=C(NCCCN1CC1)Nc1cccc2ccccc12
inactive: [1]; 10 µM unless noted 106% and 100% | [2]; 10 µM unless noted 83.9% | [3]; 10 µM unless noted 105% and 102% | [4]; 10 µM unless noted 88.5% and 95% | [5]; 10 µM unless noted 87% and 86.6% | [6]; 10 µM unless noted 87.8% and 89.7% | [7]; 10 µM unless noted 107% and 93.3% | [8]; 10 µM unless noted 98% and 105% | [9]; 10 µM unless noted 95.6% and 78.4% | [10] 107% and 115% | [11] 97.1% and 97.9% | [12]; 10 µM unless noted 109% and 103% | [13]; 10 µM unless noted 94.4% and 97.5% | [14]; 10 µM unless noted 97.7% and 83.7% | [15]; 10 µM unless noted 103% and 93.3% | [16]; 10 µM unless noted 93% and 87.6% | [17]; 10 µM unless noted 95.8% and 85.1% | [18]; 10 µM unless noted 124% and 86.9% | [19]; 10 µM unless noted 107% | [20]; 10 µM unless noted 108% and 86.3%
